# Laboratory results published in ChEMBL document CHEMBL3988442, “University of Dundee, Small-Polar-MMV Screening Library” (2021).
# The whole screen tested about 69,000 compounds, of which about 30 (0.04%) showed an effect of 50% or more. The list comes from a sample in which strong results are over-represented; it also holds similar structures and randomly drawn compounds.
# Target: T1, Histidine--tRNA ligase (Trypanosoma cruzi (strain CL Brener)) (UniProt Q4DA54)
# T1 sequence (whole entry): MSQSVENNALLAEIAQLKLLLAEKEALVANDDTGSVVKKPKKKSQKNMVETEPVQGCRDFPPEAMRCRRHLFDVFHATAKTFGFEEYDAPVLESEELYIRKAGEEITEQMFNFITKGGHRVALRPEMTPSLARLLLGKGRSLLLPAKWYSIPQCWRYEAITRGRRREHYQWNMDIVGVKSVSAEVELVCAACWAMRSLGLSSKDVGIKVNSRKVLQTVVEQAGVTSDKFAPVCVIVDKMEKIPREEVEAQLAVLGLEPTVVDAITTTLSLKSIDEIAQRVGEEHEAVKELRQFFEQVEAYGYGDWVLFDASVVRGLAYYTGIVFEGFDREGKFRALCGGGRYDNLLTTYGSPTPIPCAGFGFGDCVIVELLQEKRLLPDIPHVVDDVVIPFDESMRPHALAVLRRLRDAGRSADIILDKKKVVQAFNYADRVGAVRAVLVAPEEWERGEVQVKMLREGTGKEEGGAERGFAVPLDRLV
# Assay: Trypanosoma cruzi histidyl tRNA synthetase (Tc-HisRS)
# Format: functional
# Set-up: scale not given: direction of the effect not stated beside the values
# Conditions: 30 µM
row,Compound,Percent Effect
1,Cc1ccc(S(=O)(=O)N2C[C@H]3C[C@H](NC(=O)c4ccnn4C)[C@H]3C2)cc1,5.95%
2,CN(C)CCNC(=O)c1ccc2ccc(N(C)CC3CC3)n2c1,-9.13%
3,O=C1O[C@@H]2CN(Cc3ccccc3F)C[C@@H]2N1CCCN1CCOCC1,10.2%
4,Cc1ccc(C(=O)N2C[C@H]3CCC[C@@]3(COCC3CCOCC3)C2)o1,14.3%
5,CCN(CC)CCNC(=O)CCc1c(C)nn(-c2ccccc2Br)c1C,61.4%
6,COc1cccc(C2CC(=O)Nc3nc(N4CCOCC4)sc32)c1OC (stereo not given),65.2%
7,Cn1cc(N2C(=O)CC[C@@H]3[C@H]2CCN3C(=O)c2cscn2)cn1,8.16%
8,Cc1cc(C)nc(N2C[C@H]3OC(=O)N(CCc4cccc(Cl)c4)[C@H]3C2)n1,7.82%
9,NCC1Cc2cc(-c3nccc(N4CCC(O)CC4)n3)cc(Cl)c2O1 (stereo not given),53.1%
10,O=C(C1CCCC1)N1C[C@@H](c2ccsc2)[C@@H]2CN(C3CCCC3)CC[C@@H]21,41.7%
11,Fc1ccc(F)c(CN2CCC(c3cc4ncccc4cn3)CC2)c1,29.2%
12,CO[C@H]1C[C@@H]2CN(C(=O)c3ccc(C)s3)C[C@@H]2C1,8.05%
13,Cc1nnc(NC(=O)NCc2ccoc2)s1,7.43%
14,CCCN1CC[C@@H]2[C@@H](CO[C@H]2CNC(=O)c2nccn2C)C1,3.09%
15,O=C(CSc1nc2nncc-2c(O)n1-c1ccccc1)N1CCOCC1,7.22%
16,Cc1ccc2nc(C(=O)N3CCCC[C@]4(C)NC(=O)CCC[C@H]34)cn2c1,2.24%
17,CC(C)=CCN1C(=O)[C@H]2CC[C@@H]1CN(c1ncccc1C(N)=O)C2,-2.41%
18,CCC1=N[C@@]2(CC[C@@H]3CN(Cc4ccc(C)cc4)C[C@@H]32)C(=O)N1C,7.41%
19,CSc1ncccc1C(=O)N1C[C@H]2CC[C@@H]1CN(c1ncccn1)C2,1.67%
20,O=C(c1ccnnc1)N1CCN2C[C@H](Oc3cccc(F)c3)C[C@H]2C1,1.62%
21,Cn1cc(NC(=O)N2CCC2c2ccccc2)ccc1=O (stereo not given),22.6%
22,O=C(c1ccsc1)N1C[C@@H]2CCN(c3cccnc3)C[C@@H]2C1,-1.97%
23,O=C(NC1CC1)c1ccc2ccc(N3CCN(CC4CC4)CC3)n2c1,45.1%
24,CNc1nc2c(s1)C(c1ccccc1F)CC(=O)N2 (stereo not given),14.9%
25,O=C(OCc1ccccc1)N1CC[C@H]2CC(CO)O[C@@H]2C1 (stereo not given in full),-3.09%

row,Compound,Percent Effect
1,COCCNC(=O)c1ccc2ccc(N(C)CC3CC3)n2c1,26.4%
2,Nc1nc2c(s1)C(c1c(F)cccc1Cl)CC(=O)N2 (stereo not given),-3.73%
3,CC(C)=CCN1CCN(Cc2nc3ccccc3[nH]2)[C@H]2CS(=O)(=O)C[C@H]21,4.35%
4,CCOc1ccc(CCC(=O)N2CC[C@H]3C(=O)NCCO[C@H]3C2)cc1,3.45%
5,COC[C@@]12CCC[C@@H]1CN(C(=O)N1CCCC1)C2,5.03%
6,COCCNC(=O)[C@@]12CCO[C@@H]1CCN(Cc1scnc1C)C2,4.3%
7,COc1ccc(N2Cc3nc(N4CCCC4)ncc3C2=O)cc1Cl,-3.73%
8,CC(C)N1[C@H](Cn2cncn2)C[C@@H]2CN(Cc3ccsc3)CC[C@@H]21,0%
9,CCC1=N[C@@]2(CC[C@@H]3CN(C(=O)NCc4ccccc4)C[C@@H]32)C(=O)N1C,3.83%
10,CN1CCCCC1c1ncc2c(n1)CCN(Cc1ccc(Cl)c(F)c1)C2 (stereo not given),30%
11,Cc1nc(CNC2CCCN(c3cccnn3)C2)no1 (stereo not given),6.55%
12,COCCN(C)C(=O)Cn1cccc(OC)c1=O,3.31%
13,Cc1cc(=O)n(C)cc1NC(=O)Cc1ccc(C(F)(F)F)cc1,14.2%
14,CC(=O)N1CCN(c2ccc3ccc(C(=O)NC4CCCC4)cn23)CC1,59.4%
15,O=C1N(CC2CC2)CCC12CCN(c1ncccn1)CC2,4.51%
16,O=C(NCc1ccoc1)Nc1ccc(CN2CCOC2=O)cc1,3.25%
17,CC(C)Oc1ccccc1C1CC(=O)Nc2nc(N3CCOCC3)sc21 (stereo not given),1.24%
18,CN(Cc1cccnc1)C[C@H]1OC[C@@H]2CCN(c3ncccn3)C[C@@H]21,-3.09%
19,COc1cccc(C2CC(=O)Nc3nc(N4CCCCC4)sc32)c1OC (stereo not given),74.5%
20,O=C1[C@H]2CN(c3cnccn3)C[C@H]2CN1CC1CC1,7.22%
21,CN(C)C(=O)CN1C[C@H]2CCN(C(=O)c3ccccc3)CC[C@H]2S1(=O)=O,4.3%
22,Cc1ccc(N2CCC3(CC2)COCCN(c2nccs2)C3)nn1,62.3%
23,CC(C)CS(=O)(=O)N1C[C@H]2C[C@H](C(=O)N3CCN(C)CC3)[C@@H](C1)O2,7.78%
24,O=C(NCc1ccccc1)[C@H]1C[C@@H]2CN(S(=O)(=O)C3CC3)C[C@H]1O2,6.01%
25,O=C(NC1CC1)[C@@]12CCO[C@@H]1CCN(Cc1ccc3c(c1)OCO3)C2,1.11%

row,Compound,Percent Effect
1,CNC(=O)[C@@]12CCC3(CCN(C(=O)COC)CC3)[C@@H]1CN(S(C)(=O)=O)C2,3.74%
2,COCCNC(=O)c1ccc2ccc(N3CCN(CC4CC4)CC3)n2c1,38.8%
3,CCCOCC1CCN(C(=O)Cn2cccc(OC)c2=O)C1 (stereo not given),10.3%
4,Cc1ncccc1NC(=O)[C@@H]1CCO[C@@H]2CCN(c3ccccc3)C[C@@H]21,7.26%
5,COc1cccn(CC(=O)N2CCC3(CCNCC3)C2)c1=O,10.9%
6,COCCN1CCN(c2ccc3ccc(C(=O)NC4CC4)cn23)CC1,35%
7,Cc1cccc(CN2CC[C@@H]3[C@@H](CO[C@H]3CNc3ncccn3)C2)n1,10.5%
8,O=C(O)[C@]12CCCN(CC3CCOC3)C[C@H]1CN(c1ncccn1)C2 (stereo not given in full),-2.21%
9,CCc1cc(N[C@H]2CC[C@@H](N)CC2)n2nc(C)c(C)c2n1,1.34%
10,Cc1csc(CN2CC[C@H]3C[C@H](c4nnc(C)[nH]4)O[C@@H]3C2)n1,-2.48%
11,CC(C)(C)c1nc(CNC2CCCN(c3cccnn3)C2)no1 (stereo not given),0.595%
12,Cc1occc1C(=O)N1C[C@@H]2OCCN(CCN3CCCC3)[C@@H]2C1,4.9%
13,CC1=CC[C@@H]2CN(C(=O)c3ccc(-c4nnn(C)n4)cc3)C[C@@H]2C1,0.8%
14,COc1ccc(CN2C[C@H]3CC[C@](O)(c4ccc(C)cn4)[C@H]3C2)c(F)c1,-0.54%
15,COc1ccc(C)cc1CN1CCC(c2cc3ncccc3cn2)CC1,66.2%
16,CCc1nccn1CC(=O)N1C[C@H]2CC[C@@H]1CN(c1ncccn1)C2,5.46%
17,COc1cccc(C2CC(=O)Nc3nc(N)sc32)c1OC (stereo not given),70.7%
18,CNC(=O)[C@H]1C[C@@H]2CN(C(=O)NC(C)C)C[C@H]1O2,1.03%
19,CCCn1cc(NC(=O)c2ccc(S(C)(=O)=O)cc2)ccc1=O,56.7%
20,Cc1nc(CO[C@H]2CN(C(=O)c3cccnc3)[C@@H]3COC[C@H]23)cs1,-1.03%
21,Cn1cc(NC(=O)N2CCCC2c2ccccn2)ccc1=O (stereo not given),69.3%
22,Cn1nc(Cn2ccnc2)c2c1CN(c1ncccn1)C2,2.15%
23,CCCn1cc(NC(=O)c2ccncc2)ccc1=O,38.3%
24,COCCN1C[C@H]2CC[C@@H]1CN(C(=O)CCc1c(C)nn(C)c1C)C2,13.1%
25,NCC1Cc2cc(-c3nccc(N4CCC(O)CC4)n3)cc(F)c2O1 (stereo not given),33.7%

row,Compound,Percent Effect
1,CS(=O)(=O)NC[C@]12COC[C@H]1CN(C(=O)C1CCSCC1)C2,-6.35%
2,Cc1cc(C(=O)N2C[C@@H]3COC[C@]3(c3nnc(C)o3)C2)on1,0.99%
3,O=C1CC[C@H]2[C@H](CCN2C(=O)C2CCCO2)N1Cc1ccncc1 (stereo not given in full),-3.83%
4,O=C(NCc1ccco1)[C@H]1CC[C@@H]2[C@@H](CCN2C2CCC2)O1,8.54%
5,O=C(Cn1c(=O)nc2n1C(=O)N(c1ccccc1)C2)NC1CCCCC1,6.06%
6,COc1cccn(CC(=O)N2CCCC3(CCOCC3)C2)c1=O,9.9%
7,Cn1cc(NC(=O)N2CCCC2c2cccnc2)ccc1=O (stereo not given),38.6%
8,O=C1CC[C@@H]2[C@@H](CCN2C(=O)C2CCOCC2)N1CC1CC1,0%
9,CCCn1cc(NC(=O)c2ccc(S(=O)(=O)CC)cc2)ccc1=O,35%
10,O=C([C@H]1C[C@@H]2CCN(c3cccc(F)c3)C[C@H]2O1)N1CCCC1,0.952%
11,c1ccc(CNc2ncc(CN3CCCN4CCC[C@H]4C3)cn2)cc1,48.1%
12,CCO[C@@H]1CC[C@H]2[C@H]1OCCN2CCOCc1ccccc1,4.12%
13,O=C(c1ccco1)N1CC[C@H]2[C@H]1CC(=O)N2c1cccnc1,0%
14,C1CC(CN2C[C@@H]3C[C@@H](c4nnc(C5CC5)o4)O[C@@H]3C2)C1,0%
15,Cn1nccc1C(=O)N1CCN(C(=O)C2CC2)[C@@H]2CS(=O)(=O)C[C@@H]21,4.47%
16,Cc1ccc(CN2C[C@@H]3COC[C@]3(COc3ccc(C#N)cn3)C2)o1,4.39%
17,CS(=O)(=O)N1CCN(c2ccc3ccc(C(=O)NC4CC4)cn23)CC1,52.4%
18,COC(=O)c1ccc(CNC(=O)Nc2ccc(=O)n(C)c2)cc1,7.79%
19,Cc1ccnc(OC[C@@]23CCO[C@@H]2CCN(c2ncccn2)C3)n1,9.2%
20,CC(C)CN1C(=O)CO[C@@H]2CN(C(=O)CC(F)(F)F)C[C@H]21,7.53%
21,CN1C(Cn2cccn2)C[C@@H]2CN(Cc3cnn(C)c3)CC[C@@H]21 (stereo not given in full),7%
22,O=C(N1CCOCC1)[C@@]12CCO[C@@H]1CCN(CC1CCCC1)C2,0%
23,c1cnc(N2CCC3(CC2)CN(CC2CC2)c2ccccc23)nc1,66.2%
24,COc1ccccc1C1CC(=O)Nc2nc(N3CCCCC3)sc21 (stereo not given),74.5%
25,O=C(N1CCCC1)N1CC[C@H]2[C@H]1CCN2c1ncccn1,6.8%

row,Compound,Percent Effect
1,COc1ccc(CN2C[C@@H]3CC[C@H](C2)N(Cc2snnc2C)C3)cc1,11.4%
2,c1ccc2c(c1)N(CC1CCOC1)CC21CCN(c2cnccn2)CC1 (stereo not given),29.6%
3,CC(C)CN1CCS(=O)(=O)[C@@H]2CCN(S(=O)(=O)C3CC3)CC[C@@H]21,1.07%
4,Cc1cc(=O)n(C)cc1NC(=O)Cc1cccc(F)c1,14.2%
5,O=C(c1ccsc1)N1C[C@H]2CN(Cc3cccc(F)c3)C(=O)[C@H]2C1,7.84%
6,COc1ccc(CN2CCN(C(=O)N(C)C)[C@@H]3CS(=O)(=O)C[C@@H]32)cc1F,3.06%
7,Cc1ccc(N2CC3(CCN(c4nccs4)C3)C2)nn1,4.96%
8,CN1CCN2CCN(Cc3cnc(NCc4ccccc4)nc3)CC2C1 (stereo not given),9.88%
9,Cc1ccc(N2CCCC3(COCCN(c4nccs4)C3)C2)nn1 (stereo not given),12.4%
10,Cc1cnc(N2C[C@@H]3[C@@H](C2)OCC(=O)N3C)nc1,7.36%
11,Cn1cc(NC(=O)CCc2ccsc2)ccc1=O,18.2%
12,CNc1nc2c(s1)C(c1cccc(F)c1F)CC(=O)N2 (stereo not given),3.26%
13,Cc1cnc(N2CC[C@@H]3OC(COCC(=O)N(C)C)CC[C@@H]32)nc1 (stereo not given in full),-0.614%
14,CN(C)C(=O)[C@H]1C[C@H]2OCC[C@H]2N(Cc2ccc3ccccc3n2)C1,12.8%
15,CC(C)=CCN1C[C@H]2CC[C@@H]1CN(C(=O)c1ccc3c(c1)OCO3)C2,-7.73%
16,CC(C)N1CCN(c2ccc3ccc(C(=O)NC4CCCC4)cn23)CC1,60.2%
17,CC(C)COC[C@@H]1CC[C@H]2[C@H](CCN2C(=O)c2ccncc2F)O1,-2.8%
18,Cc1cc(CN2CC[C@H]3C(=O)N(c4ccccc4)CCO[C@H]3C2)no1,7.1%
19,CNc1nc2c(s1)C(c1c(F)cccc1Cl)CC(=O)N2 (stereo not given),52.2%
20,COc1ccc(CNC(=O)Nc2ccc(CN3CCOC3=O)cc2)cc1,2.12%
21,O=C(c1ccc(F)cc1)N1C[C@@H]2COC[C@]2(COc2cccnc2)C1,8.47%
22,Cc1cc(=O)n(C)cc1NC(=O)Cc1cc(F)ccc1F,57.9%
23,CNc1cc(-c2ccc(COCCN)cc2)c2cc[nH]c2n1,4.88%
24,CNc1nc2c(s1)C(c1cccc(Cl)c1Cl)CC(=O)N2 (stereo not given),34.8%
25,CN(CC1CC1)c1ccc2ccc(C(=O)NC3CCCCC3)cn12,42.8%
